# According to article PMC7862700, “An all-to-all approach to the identification of sequence-specific readers for epigenetic DNA modifications on cytosine”:
# Tests used:
# Experiment in all cases: DAPPL (digital affinity profiling via proximity ligation, sequencing); 10 mM Tris-HCl pH 7.5, 50 mM NaCl, 1 mM DTT, 4% glycerol, room temperature, 30 min; GST-TFs on glutathione beads, 16-mer random dsDNA library, 0.1% formaldehyde crosslink after washing; high values mean tight binding
# Conditions in all cases: protein: recombinant; tags: N-terminal GST; dsDNA, one strand shown
# [1] = molecular target: T1, ELK1 (Homo sapiens, UniProt P19419 1-428)
# T1 sequence: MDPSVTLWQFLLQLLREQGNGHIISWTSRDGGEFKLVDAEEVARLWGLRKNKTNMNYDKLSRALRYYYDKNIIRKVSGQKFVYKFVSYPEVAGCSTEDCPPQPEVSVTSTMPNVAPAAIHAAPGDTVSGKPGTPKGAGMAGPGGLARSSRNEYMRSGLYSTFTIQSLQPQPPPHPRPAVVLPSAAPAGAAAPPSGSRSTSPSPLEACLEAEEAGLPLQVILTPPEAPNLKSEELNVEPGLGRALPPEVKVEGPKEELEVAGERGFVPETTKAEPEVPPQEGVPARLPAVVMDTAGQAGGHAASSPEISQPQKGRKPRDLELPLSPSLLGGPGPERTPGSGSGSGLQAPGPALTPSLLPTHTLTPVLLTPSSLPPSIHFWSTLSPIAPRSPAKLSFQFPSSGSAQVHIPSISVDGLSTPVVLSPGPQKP
# How it was run: (§1)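 The binding signal reported is, for every hexamer, its read frequency for a factor over its read frequency for the tag-only sample. Reads came from pools of yeast-expressed, GST-fused human transcription factors on glutathione beads, barcoded with DNA and mixed with that sample, which were incubated with 200 nmole of a random double-stranded 16-mer DNA library in Tris/NaCl/DTT/glycerol buffer at room temperature for 30 min. After washing, the pools were crosslinked with 0.1% formaldehyde, proximity-ligated with BsaI/T4 ligase for 1 h at 37 °C, PCR-amplified and sequenced on an Illumina NextSeq500.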
# [2] = molecular target: T2, GABPA (Homo sapiens, UniProt Q06546 1-454)
# T2 sequence: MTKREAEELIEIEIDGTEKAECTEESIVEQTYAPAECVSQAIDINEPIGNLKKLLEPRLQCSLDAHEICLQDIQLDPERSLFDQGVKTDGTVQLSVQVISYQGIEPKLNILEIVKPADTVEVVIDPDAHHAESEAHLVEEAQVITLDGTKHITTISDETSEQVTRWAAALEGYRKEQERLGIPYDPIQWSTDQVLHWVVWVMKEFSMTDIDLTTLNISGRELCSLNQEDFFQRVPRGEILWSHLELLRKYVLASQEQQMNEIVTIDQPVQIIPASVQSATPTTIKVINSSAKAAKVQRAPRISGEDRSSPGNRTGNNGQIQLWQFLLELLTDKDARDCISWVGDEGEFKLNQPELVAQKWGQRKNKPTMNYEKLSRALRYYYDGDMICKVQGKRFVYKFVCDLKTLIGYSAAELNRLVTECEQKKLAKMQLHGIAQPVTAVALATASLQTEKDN
# How it was run: as §1
# [3] = molecular target: T3, ERG (Homo sapiens, UniProt P11308 1-479)
# T3 sequence: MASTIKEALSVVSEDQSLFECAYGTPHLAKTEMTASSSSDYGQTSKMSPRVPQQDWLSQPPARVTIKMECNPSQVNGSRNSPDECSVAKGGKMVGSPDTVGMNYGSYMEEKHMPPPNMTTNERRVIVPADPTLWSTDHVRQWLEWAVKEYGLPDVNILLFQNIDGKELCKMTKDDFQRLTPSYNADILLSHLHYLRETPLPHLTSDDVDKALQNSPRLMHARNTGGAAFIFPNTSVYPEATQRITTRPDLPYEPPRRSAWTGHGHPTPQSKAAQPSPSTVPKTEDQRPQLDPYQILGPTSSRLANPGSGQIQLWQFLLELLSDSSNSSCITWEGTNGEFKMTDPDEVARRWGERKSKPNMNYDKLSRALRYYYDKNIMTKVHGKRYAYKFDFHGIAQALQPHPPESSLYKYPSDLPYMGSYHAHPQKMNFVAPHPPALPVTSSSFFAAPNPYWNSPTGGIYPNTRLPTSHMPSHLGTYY
# How it was run: as §1
# [4] = molecular target: ELF1 (Homo sapiens, UniProt P32519 1-619)
# Chain of ELF1 (P32519 whole entry): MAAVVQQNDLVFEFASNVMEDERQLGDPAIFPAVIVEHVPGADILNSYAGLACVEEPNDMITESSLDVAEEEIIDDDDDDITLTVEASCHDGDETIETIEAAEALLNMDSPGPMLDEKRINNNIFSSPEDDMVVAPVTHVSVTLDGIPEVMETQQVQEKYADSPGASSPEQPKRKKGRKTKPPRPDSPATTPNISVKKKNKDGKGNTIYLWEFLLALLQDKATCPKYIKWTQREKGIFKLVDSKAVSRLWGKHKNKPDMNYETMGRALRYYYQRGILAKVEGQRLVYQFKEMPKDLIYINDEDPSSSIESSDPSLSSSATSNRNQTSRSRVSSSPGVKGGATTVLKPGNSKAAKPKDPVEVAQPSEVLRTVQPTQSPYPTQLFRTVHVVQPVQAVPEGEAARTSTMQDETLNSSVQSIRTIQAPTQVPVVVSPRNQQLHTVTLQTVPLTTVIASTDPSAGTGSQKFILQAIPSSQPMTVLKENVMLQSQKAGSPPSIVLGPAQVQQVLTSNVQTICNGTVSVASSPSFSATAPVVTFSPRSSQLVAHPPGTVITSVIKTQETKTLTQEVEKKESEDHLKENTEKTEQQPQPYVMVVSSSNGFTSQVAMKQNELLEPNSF
# How it was run: as §1
# [5] = molecular target: T4, EHF (Homo sapiens, UniProt Q9NZC4 1-300)
# T4 sequence: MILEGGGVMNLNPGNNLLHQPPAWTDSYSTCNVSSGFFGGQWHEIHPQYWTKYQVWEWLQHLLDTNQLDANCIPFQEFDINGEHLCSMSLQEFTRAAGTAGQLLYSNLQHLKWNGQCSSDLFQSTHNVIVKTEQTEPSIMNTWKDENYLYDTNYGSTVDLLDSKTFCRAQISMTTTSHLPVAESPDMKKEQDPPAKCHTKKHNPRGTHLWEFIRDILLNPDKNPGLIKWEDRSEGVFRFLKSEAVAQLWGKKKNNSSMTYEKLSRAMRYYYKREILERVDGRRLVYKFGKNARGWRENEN
# How it was run: as §1
# [6] = molecular target: SPIB (Homo sapiens, UniProt Q01892 1-262)
# Chain of SPIB (Q01892 whole entry): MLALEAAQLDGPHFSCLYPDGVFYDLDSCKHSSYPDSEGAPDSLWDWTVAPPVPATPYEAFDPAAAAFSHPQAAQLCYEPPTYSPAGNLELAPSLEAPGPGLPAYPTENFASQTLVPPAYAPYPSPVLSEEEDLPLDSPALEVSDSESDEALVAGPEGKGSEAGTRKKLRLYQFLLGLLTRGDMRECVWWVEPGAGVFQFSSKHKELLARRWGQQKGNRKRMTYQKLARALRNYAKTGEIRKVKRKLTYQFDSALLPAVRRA
# How it was run: as §1
# [7] = molecular target: T5, FEV (Homo sapiens, UniProt Q99581 1-238)
# T5 sequence: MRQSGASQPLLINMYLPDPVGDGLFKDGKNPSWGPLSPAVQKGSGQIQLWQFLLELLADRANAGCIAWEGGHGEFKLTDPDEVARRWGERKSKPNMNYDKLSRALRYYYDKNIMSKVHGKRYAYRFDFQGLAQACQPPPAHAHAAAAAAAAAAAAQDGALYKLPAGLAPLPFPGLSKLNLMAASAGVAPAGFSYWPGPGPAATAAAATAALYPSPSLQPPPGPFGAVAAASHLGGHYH
# How it was run: as §1
# [8] = molecular target: ETV5 (Homo sapiens, UniProt P41161 1-510)
# Chain of ETV5 (P41161 whole entry): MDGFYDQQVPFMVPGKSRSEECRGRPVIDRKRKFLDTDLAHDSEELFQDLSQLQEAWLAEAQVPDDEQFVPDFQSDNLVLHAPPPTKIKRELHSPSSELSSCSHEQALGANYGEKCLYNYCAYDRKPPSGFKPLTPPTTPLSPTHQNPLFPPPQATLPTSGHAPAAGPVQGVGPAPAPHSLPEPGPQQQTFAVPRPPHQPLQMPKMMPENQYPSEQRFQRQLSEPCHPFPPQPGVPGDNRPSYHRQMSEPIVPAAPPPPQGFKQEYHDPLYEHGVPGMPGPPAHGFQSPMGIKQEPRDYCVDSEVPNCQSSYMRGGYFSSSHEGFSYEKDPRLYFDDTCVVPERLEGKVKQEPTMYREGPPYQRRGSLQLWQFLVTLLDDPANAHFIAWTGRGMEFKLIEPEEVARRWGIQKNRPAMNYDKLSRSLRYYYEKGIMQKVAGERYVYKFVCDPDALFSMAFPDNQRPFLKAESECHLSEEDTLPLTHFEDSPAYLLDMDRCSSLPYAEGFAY
# How it was run: as §1
# [9] = molecular target: ELF4 (Homo sapiens, UniProt Q99607 1-663)
# Chain of ELF4 (Q99607 whole entry): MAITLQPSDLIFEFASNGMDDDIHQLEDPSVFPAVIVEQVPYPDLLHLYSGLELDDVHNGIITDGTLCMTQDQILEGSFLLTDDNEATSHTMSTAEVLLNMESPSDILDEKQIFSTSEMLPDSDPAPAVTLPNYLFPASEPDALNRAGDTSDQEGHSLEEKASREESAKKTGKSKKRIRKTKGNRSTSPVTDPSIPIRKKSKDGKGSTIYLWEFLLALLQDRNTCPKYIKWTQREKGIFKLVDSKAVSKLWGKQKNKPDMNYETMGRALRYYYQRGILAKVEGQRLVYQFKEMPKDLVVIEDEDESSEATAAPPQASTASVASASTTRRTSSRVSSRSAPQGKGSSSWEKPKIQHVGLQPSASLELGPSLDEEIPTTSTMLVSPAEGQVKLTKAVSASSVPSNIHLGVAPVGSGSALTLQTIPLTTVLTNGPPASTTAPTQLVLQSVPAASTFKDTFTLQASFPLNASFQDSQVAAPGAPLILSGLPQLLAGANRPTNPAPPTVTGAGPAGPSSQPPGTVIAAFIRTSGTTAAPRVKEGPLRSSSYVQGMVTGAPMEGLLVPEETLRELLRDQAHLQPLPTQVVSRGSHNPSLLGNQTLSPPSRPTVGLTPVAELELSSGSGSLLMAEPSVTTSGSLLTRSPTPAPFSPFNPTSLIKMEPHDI
# How it was run: as §1
# [10] = molecular target: T6, ELK4 (Homo sapiens, UniProt P28324-2 1-405)
# T6 sequence: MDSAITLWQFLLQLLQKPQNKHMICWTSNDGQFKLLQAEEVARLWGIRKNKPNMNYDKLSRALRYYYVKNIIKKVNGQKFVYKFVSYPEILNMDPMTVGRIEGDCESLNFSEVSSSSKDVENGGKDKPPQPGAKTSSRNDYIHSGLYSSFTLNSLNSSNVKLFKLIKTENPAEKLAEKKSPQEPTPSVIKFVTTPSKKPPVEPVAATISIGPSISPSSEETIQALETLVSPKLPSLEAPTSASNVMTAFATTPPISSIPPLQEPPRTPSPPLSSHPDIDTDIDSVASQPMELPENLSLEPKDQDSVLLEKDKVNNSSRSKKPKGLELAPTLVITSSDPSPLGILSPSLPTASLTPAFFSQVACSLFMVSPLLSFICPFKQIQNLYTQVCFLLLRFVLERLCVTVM
# How it was run: as §1
sequence,measurement,setting,value
CGTAAA,binding signal,[1],"1.12 fold enrichment (6-mer frequency, TF over GST control)"
same,binding signal,[2],"1.23 fold enrichment (6-mer frequency, TF over GST control)"
same,binding signal,[3],"1.13 fold enrichment (6-mer frequency, TF over GST control)"
same,binding signal,[4],"1.07 fold enrichment (6-mer frequency, TF over GST control)"
same,binding signal,[5],"1.13 fold enrichment (6-mer frequency, TF over GST control)"
same,binding signal,[6],"1.08 fold enrichment (6-mer frequency, TF over GST control)"
same,binding signal,[7],"1.04 fold enrichment (6-mer frequency, TF over GST control)"
same,binding signal,[8],"1.14 fold enrichment (6-mer frequency, TF over GST control)"
same,binding signal,[9],"1.11 fold enrichment (6-mer frequency, TF over GST control)"
same,binding signal,[10],"1.05 fold enrichment (6-mer frequency, TF over GST control)"
